Bioassay records from PubChem BioAssay.
Anthrax LF prot – inhibitors of Bacillus anthracis lethal factor protease; P15917; multiplex microsphere protease cleavage assay, LF; 0.12% of 360,000 active; AID 588501; inhibition, % at 10 µM; also: plate controls were buffer without enzyme for full effect and enzyme alone for no effect
BoNT A protease – blocks Botulinum neurotoxin A light chain protease. 0.17% of 360,000 active. AID 588499. inhibition, % at 10 µM. multiplex microsphere protease substrate cleavage, flow cytometry; also: plate controls were buffer without enzyme for full effect and enzyme alone for no effect
BoNT F protease – BoNT F light chain protease inhibition | 0.22% of 360,000 active | Multiplex microsphere protease cleavage assay, flow cytometry | inhibition, % at 10 µM; in the data active = inhibition above about 35%, passing the limit was not always enough; inconclusive = no clear call, values can overlap the other calls; also: plate controls were buffer without enzyme for full effect and enzyme alone for no effect
Bead autofluor – counter-screen for toxin protease inhibitors: compound fluorescence; compound autofluorescence counterscreen, microsphere flow cytometry; hits give high values; fluorescence intensity (no concentration beside the values); 3.1% of 360,000 active; in the data active = fluorescence intensity above about 16000; inconclusive = no clear call, values can overlap the other calls
BoNT-A LC CP1 – inhibitors of Botulinum neurotoxin A light chain protease; shares compounds with BoNT F protease; multiplex microsphere protease assay, flow cytometry; inhibition, % at 10 µM; 3% of 720 active; in the data active = inhibition above about 32%
BoNT-F LC CP1 – inhibitors of Botulinum neurotoxin F light chain protease. shares compounds with BoNT F protease. multiplex microsphere protease cleavage assay, flow cytometry. inhibition, % at 10 µM. 720 tested, under 10 active. AID 602140; call rule not given here
Anthrax LF CP1 – Bacillus anthracis lethal factor protease inhibition; shares compounds with BoNT F protease; multiplex microsphere protease cleavage assay, LF; inhibition, % at 10 µM; 720 tested, under 10 active; call rule not given here
* = called active by the depositor; ? = inconclusive; · = no result given. Hits are enriched below; roughly 3.5% of the tested compounds scored in any of these assays. Rule as the data show it, unless noted: active = inhibition above about 30%; inconclusive = no clear call, values can overlap the other calls; inactive = below that.

SMILES | Anthrax LF prot | BoNT A protease | BoNT F protease | Bead autofluor | BoNT-A LC CP1 | BoNT-F LC CP1 | Anthrax LF CP1
Cc1ccc2nc(SCC(=O)c3c[nH]c4ccccc34)[nH]c2c1 | 14 | 58* | -17 | 5287 | 20 | -19 | 17
COc1ccccc1NS(=O)(=O)c1ccc2[nH]c(=O)[nH]c2c1 | -8 | 2 | 36* | 3623 | 0 | -4 | 0
COc1ccccc1CNC(=O)Cc1c[nH]c2ccccc12 | -6 | 1 | 36* | 2995 | -1 | -1 | 2
COC(=O)c1sccc1NC(=O)c1ccco1 | -3 | 0 | 36* | 4135 | -2 | -3 | -3
Cc1cc(C(=O)Nc2cc(C(C)(C)C)on2)c(C)o1 | 100* | -1 | ? | 5818 | 0 | -1 | -2
O=S(=O)(c1ccc(Cl)cc1)N1CCNCC1 | -6 | -2 | -9 | 3776 | · | · | ·
Cc1ccc(-c2csc3nc(C)n(-n4c(C)ccc4C)c(=O)c23)o1 | -2 | 0 | -8 | 3228 | · | · | ·
O=C(CN1C(=O)C(=O)N(C2CCCC2)C1=O)Nc1ccc(OC(F)F)cc1 | -7 | 0 | -5 | 4029 | · | · | ·
NS(=O)(=O)c1cc([N+](=O)[O-])ccc1NCc1cccnc1 | 2 | 4 | 39* | 4090 | 0 | 0 | 0
CC(=O)Nc1ccc(NC(=O)c2ccc(NS(=O)(=O)c3cc(C(C)(C)C)cc(C)c3C)cc2)cc1 | 1 | 0 | -2 | 2027 | · | · | ·
Cc1cccc(NC2(C(=O)O)CCCC2)c1 | -4 | 0 | 1 | 4357 | · | · | ·
CN(c1ccccc1)S(=O)(=O)c1ccc(NC(=O)CC(=O)c2ccccc2)cc1 | 7 | 0 | 6 | 4327 | · | · | ·
COc1ccc(C(NC(=O)C2CCN(Cc3ccc(Oc4ccccc4)cc3)CC2)c2ccccn2)cc1 (stereo unspecified) | -4 | -1 | -11 | 4921 | · | · | ·
COC(=O)[C@H](CC(C)C)NC(=O)/C=C/[C@H]1O[C@@H](n2ccc(=O)[nH]c2=O)[C@H](O)[C@@H]1O | 2 | -1 | -8 | 5694 | · | · | ·
CSc1ncccc1C(=O)N1CCC(C)(C(=O)O)C1 (stereo unspecified) | -6 | 0 | -2 | 3524 | · | · | ·
COc1ccccc1CC(=O)O/N=C(\N)c1ccccn1 | -11 | -1 | -5 | 6556 | · | · | ·
O=C(Nc1ccc(S(=O)(=O)NCc2ccco2)cc1)C1CCCCC1 | -1 | 1 | -3 | 4626 | · | · | ·
COc1ccc(NC(=O)N2CCc3ccccc32)cc1 | -2 | -1 | -2 | 3141 | · | · | ·
Cc1ccc(C(=O)N2CCCCC2)cc1S(=O)(=O)N1CCCCCC1 | 1 | 0 | 1 | 5688 | · | · | ·
CCOc1ccc(NC(=O)c2[nH]c(C)c(C(C)=O)c2C)cc1 | 3 | -1 | 35* | 7115 | -2 | -7 | -2
COc1ccccc1NC(=O)N1CCCC(C(=O)Nc2cccc(C)c2C)C1 (stereo unspecified) | 3 | 1 | 1 | 8686 | · | · | ·
O=C(NCc1ccccc1Cl)c1[nH]c(C(F)(F)F)nc1-c1ccccc1 | 1 | 0 | 1 | 5152 | · | · | ·
CCc1ccc2[nH]c(=O)c(C(c3nnnn3CC3CCCO3)N3CCCc4ccccc43)cc2c1 (stereo unspecified) | -4 | 1 | -10 | 5509 | · | · | ·
Cc1cc(NC(=O)COC(=O)[C@H](Cc2ccccc2)NC(=O)c2ccco2)no1 | -6 | 0 | -12 | 3762 | · | · | ·
CCC(=O)N1CCc2cc(-c3csc(NC(=O)c4ccco4)n3)ccc21 | -10 | -2 | 35* | 3917 | 2 | 5 | -1
SMILES | Anthrax LF prot | BoNT A protease | BoNT F protease | Bead autofluor | BoNT-A LC CP1 | BoNT-F LC CP1 | Anthrax LF CP1
Cc1csc(SCC(=O)NC2CCC(C)CC2)n1 (stereo unspecified) | -2 | -3 | -4 | 6260 | · | · | ·
COc1cc(CC(=O)OCC(=O)Nc2ccc3c(c2)OCCO3)cc(OC)c1OC | 0 | 0 | -4 | 2215 | · | · | ·
O=C(O)c1ccc(NC(=O)c2cccc(S(=O)(=O)Nc3ccc(C(=O)O)cc3)c2)cc1 | 7 | 3 | 39* | 3985 | 0 | 4 | 2
CC1CCN(CCCCOc2ccccc2Br)CC1 | 0 | 6 | 43* | 3041 | 0 | -5 | 0
COc1ccc(C2CC(c3cccs3)=NN2c2nc(-c3ccccc3)cs2)cc1OC (stereo unspecified) | 16 | 19 | 2 | 4635 | 8 | -2 | 9
O=C(/C=C/c1cccc(Cl)c1)OCC(=O)c1ccc[nH]1 | -4 | 0 | -5 | 3633 | · | · | ·
CCCNC(=O)C1(C)CCCN(Cc2ccc(Cl)cc2)C1 (stereo unspecified) | 4 | 0 | -1 | 3496 | · | · | ·
CNC(=S)N1N=C(c2cccs2)CC1c1ccc(F)cc1 (stereo unspecified) | 6 | 0 | 50* | 3676 | 1 | -3 | -2
CN(CCc1ccccn1)C(=S)Nc1ccc(Cl)c(Cl)c1 | -3 | -1 | -5 | 4665 | · | · | ·
CCOC(=O)CSc1nnc(-c2cc(OC)c(OC)c(OC)c2)o1 | -2 | -2 | -9 | 4643 | · | · | ·
COC(=O)c1cn(N(C)c2ncc(C(F)(F)F)cc2Cl)c(=O)c2ccccc12 | -4 | -1 | 3 | 2383 | · | · | ·
O=C(Nc1ccc2c(c1)OCCO2)c1cc(-n2cnnc2)ccc1Cl | 4 | -2 | -40 | 5415 | · | · | ·
COc1cc(NC(=O)CCc2nc(-c3cccs3)no2)cc(OC)c1OC | 8 | 2 | 42* | 3912 | 0 | -5 | 1
Cc1cc2cc(CNC(=O)Cc3ccc([N+](=O)[O-])cc3)ccc2[nH]1 | 8 | 58* | -31 | 3872 | -1 | -9 | -3
CCc1ccc(NC(=O)Cn2cnc3c(=O)n(C)c(=O)n(C)c32)cc1 | 3 | 1 | 4 | 4216 | · | · | ·
CCOc1ccccc1OCC(=O)Nc1nnc(COC)s1 | ? | ? | 53* | ? | 0 | -6 | -3
CS(=O)(=O)N(CC(=O)N1CCOCC1)c1ccccc1 | 45* | -2 | ? | 4311 | 0 | -1 | 3
Cc1ccc(OCC(=O)N2CCN(c3nnc(-c4ccccc4)c4ccccc34)CC2)cc1 | -6 | 0 | 9 | 9134 | · | · | ·
COc1cc(OC)c(CN2CCc3c([nH]c4ccccc34)C2)cc1Br | -10 | 51* | ? | 26222* | -1 | -6 | -6
Cc1oc(C)c(S(=O)(=O)NCc2cccs2)c1C(=O)O | 38* | ? | ? | 4495 | 0 | -3 | 2
CN1CCN(c2ccc(NC(=O)COc3ccccc3)cc2Cl)CC1 | 0 | 3 | -4 | 5927 | · | · | ·
Cc1nn(CCC(=O)NNC(=S)Nc2ccccc2)c(C)c1Br | -2 | 0 | -4 | 2571 | · | · | ·
C=CCN(CC=C)Cc1cc(=O)oc2ccccc12 | -5 | 0 | 6 | 5971 | · | · | ·
COc1cccc(S(=O)(=O)NCc2ccc(C(=O)NCC3CCCO3)cc2)c1 (stereo unspecified) | -19 | 29 | 38* | 10761 | -1 | -3 | 0
CCOc1ccc(NC(=O)Nc2ccc(Br)cn2)cc1 | 1 | 4 | 48* | 2591 | 1 | -5 | -2
